40 sequences from publication PMC5913336, “True equilibrium measurement of transcription factor-DNA binding affinities using automated polarization microscopy” can be followed below.

In the assay the target is T1, Ems (Drosophila melanogaster, UniProt P18488 373-462).
T1 sequence: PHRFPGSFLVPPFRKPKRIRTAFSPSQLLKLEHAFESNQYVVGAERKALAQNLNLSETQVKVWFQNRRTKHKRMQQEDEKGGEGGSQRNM
Description: FP; 33 mM phosphate pH 7.0, 90 mM NaCl, 0.01% Tween 20, 0.1 mM DTT, 0.5% agarose; room temperature. To be noted: tags: N-GST (pGEX-6P-1, kept); dsDNA, one strand shown.
With CACGGAATTAGCTCA, the binding signal was 38.4 Kd / Kd of best base at the position.

For CACCTAATTAGCTCA, the binding signal is 1.08 Kd / Kd of best base at the position.

In the case of CACGTAATCAGCTCA, the binding signal is 40.1 Kd / Kd of best base at the position.

Take CACGTAAATAGCTCA: the binding signal was 54.5 Kd / Kd of best base at the position.

Consider CACGTAATTAACTCA, for which the binding signal is 9.76 Kd / Kd of best base at the position.

As for CACGTAATTAGGTCA, the binding signal is 7.3 Kd / Kd of best base at the position.

On to CTCGTAATTAGCTCA, for which the binding signal was 1.19 Kd / Kd of best base at the position.

Regarding CACGTAATTGGCTCA, the binding signal is 8.18 Kd / Kd of best base at the position.

In the case of CACGTAATAAGCTCA, the binding signal is 35.3 Kd / Kd of best base at the position.

Turning to CACGTAACTAGCTCA, the binding signal is 72.2 Kd / Kd of best base at the position.

For CACGTAGTTAGCTCA, the binding signal is 74.7 Kd / Kd of best base at the position.

CACGTAATTAGCTCA gave a Kd of roughly 1.7 nM.

On to CACGTAATTAGTTCA, for which the binding signal was 3.85 Kd / Kd of best base at the position.

Take CACGTAATTACCTCA: the binding signal was 1.46 Kd / Kd of best base at the position.

Regarding CACGTAATTAGATCA, the binding signal is 2.14 Kd / Kd of best base at the position.

For the sequence CACGTATTTAGCTCA, the binding signal is 11.1 Kd / Kd of best base at the position.

Regarding CACGTAATTAGCACA, the binding signal is 5.4 Kd / Kd of best base at the position.

As to CACGAAATTAGCTCA, the binding signal was 16.8 Kd / Kd of best base at the position.

On to CATGTAATTAGCTCA, for which the binding signal is 1.24 Kd / Kd of best base at the position.

On to CACGCAATTAGCTCA, for which the binding signal is 2.2 Kd / Kd of best base at the position.

Consider CACTTAATTAGCTCA, for which the binding signal is 2.71 Kd / Kd of best base at the position.

With CACGTAATTAGCTCC, the binding signal was 3.56 Kd / Kd of best base at the position.

For CACGTTATTAGCTCA, the binding signal is 26.4 Kd / Kd of best base at the position.

As to CACGTAATTCGCTCA, the binding signal was 43.1 Kd / Kd of best base at the position.

As for TACGTAATTAGCTCA, the binding signal is 1.04 Kd / Kd of best base at the position.

Turning to CACGTAATGAGCTCA, the binding signal was 6.94 Kd / Kd of best base at the position.

Consider CACATAATTAGCTCA, for which the binding signal was 1.34 Kd / Kd of best base at the position.

On to CACGTAATTAGCTCG, for which the binding signal is 2.39 Kd / Kd of best base at the position.

As for CAGGTAATTAGCTCA, the binding signal is 1.11 Kd / Kd of best base at the position.

CACGTAATTAGCGCA: the binding signal is 6.39 Kd / Kd of best base at the position.

As for CAAGTAATTAGCTCA, the binding signal is 1.41 Kd / Kd of best base at the position.

As for CACGTGATTAGCTCA, the binding signal was 30.7 Kd / Kd of best base at the position.

On to CACGTAATTATCTCA, for which the binding signal was 1.9 Kd / Kd of best base at the position.

For CACGTCATTAGCTCA, the binding signal is 1.28 Kd / Kd of best base at the position.

As to CACGTAATTAGCTGA, the binding signal is 4.73 Kd / Kd of best base at the position.

As for CACGTAATTAGCTAA, the binding signal was 3.58 Kd / Kd of best base at the position.

Take CGCGTAATTAGCTCA: the binding signal is 1.07 Kd / Kd of best base at the position.

Consider CACGTACTTAGCTCA, for which the binding signal was 47.3 Kd / Kd of best base at the position.

Turning to CACGTAATTAGCCCA, the binding signal is 4.42 Kd / Kd of best base at the position.

As to CACGTAATTTGCTCA, the binding signal was 10.5 Kd / Kd of best base at the position.

A word on the Kd: it is the concentration at which binding is half-saturated. Higher therefore signals a looser complex.
